LMP1 NFkB inh: Epstein-Barr LMP1 NF-kappaB reporter inhibition; actives 0.69% (n = 350,000); inhibition, % at 12.5 µM; LMP1-induced NF-kappaB luciferase reporter cells, luminescence; in the data active = inhibition above about 41%;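 note: 0% = neutral control wells and 100% = reference inhibitor control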
EWS-Fli block: EWS/Fli transcriptional activity inhibition. inhibition, % at 12.6 µM. A673 NR0B1-luciferase reporter, viability-normalised. actives 0.67% (n = 350,000);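 active = mean inhibition of at least 50% after viability correction, with every replicate also passing that limit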;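 note: firefly luciferase signal divided by Alamar Blue viability fluorescence both relative to DMSO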
LGR2 inh: inhibitors of bursicon-induced Drosophila LGR2 receptor cAMP signaling | inhibition, % at 9.99 µM | AID 720647 | HEK293 LGR2, CRE-luciferase, bursicon-stimulated, 4 h | actives 0.35% (n = 380,000);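 active = drop in luminescence signal, shown as inhibition above about 50% in the replicate tests, limit read from the data, passing the limit was not always enough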;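 note: agonist challenge used bursicon conditioned medium at about half maximal strength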
TROY NFkB inh: TROY signaling inhibition | Q293 LMP1-TROYcd NF-kB luciferase reporter, 4 h | inhibition, % at 10 µM | actives 0.98% (n = 360,000);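 active = compounds whose plate-normalised and pattern-corrected inhibition of the luciferase reporter signal at the single screening dose is 50% or more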
TWEAK-Fn14 inh: inhibitors of TWEAK-Fn14 interaction signaling | TWEAK-stimulated Fn14 reporter cells, luciferase luminescence, 8 h | inhibition, % at 10 µM | actives 2% (n = 360,000) | AID 1159606; in the data active = inhibition above about 50%
* hit, by the source's call; u = inconclusive; x = no result given. An excerpt weighted towards active compounds, which were near 2.5% of everything screened.

SMILES	LMP1 NFkB inh	EWS-Fli block	LGR2 inh	TROY NFkB inh	TWEAK-Fn14 inh
Nc1c(S(=O)(=O)c2ccccc2)c2nc3ccccc3nc2n1/N=C/c1cccc(O)c1	-17	x	x	16	73*
CC(C)CC#Cc1ccc2c(c1)O[C@H](CN(C)C(=O)c1cnccn1)[C@H](C)CN([C@@H](C)CO)S2(=O)=O	x	-2	20	x	x
CC(=O)N(C)c1ccc(N=Nc2ccc3ncccc3c2)cc1	3	-12	66*	13	62*
CCOc1ccc(/C=C2\SC(=S)N(CCCC(=O)NCCCN3CCOCC3)C2=O)cc1	55*	81*	-18	9	25
C/C(=N\Nc1ccc(C(=O)c2c(C)cc3ccccn23)cc1[N+](=O)[O-])c1ccc(O)cc1	0	-33	15	19	62*
NC(=O)c1ccsc1NC(=O)COC(=O)Cc1c[nH]c2ccccc12	14	9	-3	9	23
Cc1ccc(S(=O)(=O)N(C)C[C@@H]2Oc3ncc(-c4ccncc4)cc3C(=O)N([C@H](C)CO)C[C@H]2C)cc1	x	-4	-17	x	x
Cc1ccc(/C=[N+](\[O-])c2ccc(N(C)C)cc2)c2nsnc12	16	-24	-63	19	57*
C[C@H]1CN([C@@H](C)CO)C(=O)c2cccc(NS(=O)(=O)c3cccs3)c2O[C@H]1CN(C)CC1CCCCC1	x	-11	8	x	x
Nc1nc(=S)c2ncn(C3CCCCC3)c2[nH]1	-3	-2	5	64*	-7
Cc1csc(NC(=O)c2ccc(C)c([N+](=O)[O-])c2)n1	-17	x	8	17	68*
CC(C)c1ccc(Nc2ncc3c(n2)CCN(C(=O)Nc2ccc(F)c(Cl)c2)C3)cc1	x	-96	-9	65*	78*
COc1ccc2nc(NC(=O)c3ccco3)sc2c1	16	27	81*	35	81*
Cc1cc(C)n(CC(=O)N/N=C/c2cccs2)n1	-18	x	-40	-15	105*
Oc1ccccc1C=NNc1nc2ccccc2s1	-8	-46	-77	0	57*
CCCNC(=O)C[C@H]1C[C@H]2c3cc(N(C)C)ccc3O[C@H]2[C@H](CO)O1	x	-1	12	x	x
COCCNC(=O)C[C@H]1C[C@H]2c3cc(NC(=O)C4CCC4)ccc3O[C@H]2[C@H](CO)O1	x	-10	-12	x	x
CC(=O)Nc1ccc2c(c1)OCCO2	1	x	3	7	6
Cc1ccc(NC(=O)CSc2ncnc3ccccc23)cc1S(=O)(=O)N1CCCCC1	19	x	28	35	72*
CC(Oc1ccc(Cl)cc1Cl)C(=O)Nc1ccc2oc(-c3ccncc3)nc2c1 (stereo not given)	22	x	x	59*	54*
COCC(=O)Nc1ccc2c(c1)[C@H]1C[C@H](CC(=O)O)O[C@H](CO)[C@H]1O2	x	-4	3	x	x
COc1cc2ncnc(NCc3ccccc3)c2cc1OC	6	x	18	14	-6
C[C@H]1CN([C@@H](C)CO)C(=O)Cc2cc(NC(=O)C3CC3)ccc2O[C@@H]1CN(C)C(=O)Nc1ccccc1	x	2	-2	x	x
C[C@H](CO)N1C[C@H](C)[C@@H](CN(C)Cc2ccc(Cl)c(Cl)c2)Oc2ccc(NC(=O)Nc3ccc(F)cc3)cc2CC1=O	x	63*	21	x	x
COc1ccc2c3c([nH]c2c1)[C@@H](CO)N(Cc1ccccc1F)CC31CN(C(=O)C2CCCC2)C1	x	23	-15	x	x
SMILES	LMP1 NFkB inh	EWS-Fli block	LGR2 inh	TROY NFkB inh	TWEAK-Fn14 inh
Cc1cc(C(=O)Nc2cccc3c2O[C@@H](CN(C)S(=O)(=O)c2ccc(Cl)cc2)[C@@H](C)CN([C@H](C)CO)C3=O)n(C)n1	x	-1	x	x	x
C=CCn1c(C)cc(C(=O)CSc2nnc(C3CC3)n2C2CC2)c1C	-4	-50	-10	-22	-13
CCOC(=O)c1sc(NC(=O)CNCc2ccccn2)c(C(=O)OCC)c1C	44*	34	7	-11	-42
COC(CNC(=O)C(=O)NCC1OCCN1C(=O)c1ccc(Cl)cc1)OC (stereo not given)	1	4	33	6	-4
Cc1cccc(CNS(=O)(=O)c2ccc(-c3ccc(=O)[nH]n3)s2)c1	5	2	-13	8	-21
O=C(Nc1ccccc1)N1CCCC1	2	x	-1	15	-11
COc1ccc(C=CC(=O)c2ccc3cc(OC)c(OC)cc3c2)cc1OC	32	-7	-3	36	67*
Cc1cccc(/C=N/NC(=O)c2cccc([N+](=O)[O-])c2)n1	-13	-6	2	-34	-39
COc1cccc(/C=C(\C#N)c2nc3ccccc3[nH]2)c1OCC(=O)O	-6	-11	-50	-8	99*
CO[C@@H]1CN(C)C(=O)c2ccc(NS(=O)(=O)c3cccc(F)c3)cc2OC[C@@H](C)N(C(=O)Cc2cccnc2)C[C@@H]1C	x	4	23	x	x
Nc1ccc(C(=O)c2cccs2)cn1	-9	12	-10	5	5
COc1ccc(-n2ncc3c(N4CCN(c5cccc(C)c5C)CC4)ncnc32)cc1	-2	-2	-15	8	-83
Cc1ccc(-n2c(C)c([N+](=O)[O-])c3ccc(O)c(CN(C)C)c32)cc1	u	x	x	51*	75*

Screens (PubChem BioAssay)
